Source: PubChem BioAssay
CCHF vOTU inh: CCHFV vOTU protease inhibitors, primary screen, biochemical, Pep-AMC substrate, fluorescence. hit rate 0.55% among 370,000. AID 651958, 2012. inhibition, % at 11.5 µM. Crimean-Congo hemorrhagic fever virus L polyprotein viral ovarian tumor (vOTU) protease …; in the data active means inhibition above about 30%; further: 0% = vehicle wells with enzyme and 100% = no enzyme wells
BJeLR viability: MLPCN primary cell-based screen for lethality selective to Ras in HRASV12 cells; BJeLR (HRASV12) viability, CellTiter-Glo ATP luminescence, 48 h; inhibition, % (no concentration beside the values); hit rate 0.17% among 300,000; in the data active means inhibition above about 50%
Sa RN4220 lethal: growth inhibition of S. aureus RN4220, primary screen, OD600. 16 h. inhibition, % (no concentration beside the values). hit rate 0.33% among 330,000. AID 1259311, 2017; in the data active means inhibition above about 85%;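 further: plate controls were untreated cells for no effect and reference antibiotic for full effect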
RecA intein inh: Mtb RecA intein splicing inhibitors, primary screen, biochemical, fluorescence, HTS. inhibition, % (test concentration not listed). hit rate 0.75% among 290,000. cell-free RecA intein splicing; in the data active means inhibition above about 30%;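 further: 0% = vehicle wells and 100% = reference inhibitor control wells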
Target sequence (P9WHJ3 whole entry, looked up): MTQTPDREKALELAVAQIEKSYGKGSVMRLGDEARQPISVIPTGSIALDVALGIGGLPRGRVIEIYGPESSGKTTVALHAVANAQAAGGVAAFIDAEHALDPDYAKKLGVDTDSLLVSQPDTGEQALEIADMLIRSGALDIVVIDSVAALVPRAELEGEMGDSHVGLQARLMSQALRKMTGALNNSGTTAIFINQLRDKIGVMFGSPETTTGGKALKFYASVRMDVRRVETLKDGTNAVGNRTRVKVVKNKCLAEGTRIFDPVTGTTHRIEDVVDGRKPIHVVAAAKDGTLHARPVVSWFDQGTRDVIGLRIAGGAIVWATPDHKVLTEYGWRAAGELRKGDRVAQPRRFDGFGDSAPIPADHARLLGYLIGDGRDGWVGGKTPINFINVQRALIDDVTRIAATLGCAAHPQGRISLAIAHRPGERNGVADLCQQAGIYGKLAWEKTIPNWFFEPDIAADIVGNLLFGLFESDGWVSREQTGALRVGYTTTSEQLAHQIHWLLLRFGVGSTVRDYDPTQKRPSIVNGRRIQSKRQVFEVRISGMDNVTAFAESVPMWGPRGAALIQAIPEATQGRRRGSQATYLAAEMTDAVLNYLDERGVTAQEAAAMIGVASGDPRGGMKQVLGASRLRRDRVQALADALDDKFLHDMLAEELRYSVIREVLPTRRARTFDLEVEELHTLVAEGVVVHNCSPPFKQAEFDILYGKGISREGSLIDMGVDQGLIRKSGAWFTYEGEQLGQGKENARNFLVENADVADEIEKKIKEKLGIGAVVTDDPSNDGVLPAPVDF
Mtb hypoxia inh: PubChem AID 1159583. M. tuberculosis hypoxia-regulated fluorescent reporter, fluorescence. fluorescence inhibition, % (no concentration beside the values). hit rate 0.1% among 300,000; in the data active means fluorescence inhibition mostly above about 23%, no sharp cut-off; inactive means mostly below about 17%
ugtP null kill: growth inhibition of ugtP-null S. aureus, primary screen, RN4220 ugtP deletion, OD600; growth inhibition, % (no concentration beside the values); hit rate 0.54% among 330,000; 16 h; in the data active means growth inhibition above about 68%;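 further: plate controls were untreated wells for no effect and antibiotic for full effect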
* hit, by the source's call; . = not tested or not shown; ! = not active in a repeat. Shown are actives, neighbours in structure and some others; about 1.6% of the full set was active somewhere.

SMILES	CCHF vOTU inh	BJeLR viability	Sa RN4220 lethal	RecA intein inh	Mtb hypoxia inh	ugtP null kill
CC(C)CC(NC(=O)c1nc[nH]c1C(=O)NCC(=O)OC(C)(C)C)C(=O)OCc1ccccc1 (configuration not stated)	.	.	5	.	7	-13
C#CCOCCOCCOCCNc1nc(N2CCOCC2)nc(N2CCN(C(=O)C(CC(N)=O)n3cc(C(N)C(C)C)nn3)CC2)n1 (configuration not stated)	.	.	7	.	6	-3
CC(=O)Nc1ccc(C(=O)N/N=C/c2cc(Br)cc(Br)c2O)cc1	-12	-4	.	3	.	.
CCOC(=O)/C(C#N)=C1/SC(C)C(=O)N1c1ccc(Br)cc1 (configuration not stated)	0	-8	5	32*	11	9
COc1cc(C2C(C#N)=C(N)Oc3n[nH]c(-c4cccnc4)c32)ccc1OCC(N)=O (configuration not stated)	-2	-9	4	46*	15	5
CCOc1ccc(-c2cc(C)[n+](CCO)c(-c3ccc(OCC)cc3)c2)cc1	-89	7	3	-7	12	-2
COc1ccc(OCC(=O)NN=C(C)c2cccs2)cc1	.	.	0	.	6	0
CC(NS(=O)(=O)C=Cc1ccccc1)c1ccccc1 (configuration not stated)	.	.	9	.	12	-2
ClC(Cl)(c1nnnn1-c1ccccc1)c1nnnn1-c1ccccc1	-4	.	100*	.	14	100*
Cc1cc(C)cc(NC(=O)COC(=O)CCCNC(=O)c2ccc(Cl)cc2)c1	-2	5	-4	0	5	99*
CCCCc1oc2ccccc2c1C(=O)c1cc(I)c(OCCN(CC)CC)c(I)c1	13	1	-9	38*	17	0
NC(C(=O)NC1C(=O)N2C(C(=O)O)=C(Cl)CSC12)c1ccccc1 (configuration not stated)	.	.	100*	.	8	100*
CC(C)[C@H]1C(=O)N2CCC[C@H]2[C@]2(O)O[C@](NC(=O)[C@@H]3C=C4c5cccc6[nH]cc(c56)C[C@H]4N(C)C3)(C(C)C)C(=O)N12	.	.	.	35*	.	.
C[CH2][Hg][S]c1ccccc1C(=O)O	-1	.	100*	.	100	98*
S=C(Nc1ccc(Cl)cc1)c1nc2ccccc2[nH]1	-7	-13	99*	16	2	96*
CCOC(=O)CCC(NC(=O)c1ccc(NCN2C(=O)c3ccccc3C2=O)cc1)C(=O)OCC (configuration not stated)	11	0	3	1	.	-3
COC(=O)c1ccc(-c2ccco2)n1Cc1cccc(C)c1	-4	-4	-3	14	10	94*
O=C1c2cccc3c(N4CCOCC4)c([N+](=O)[O-])cc(c23)C(=O)N1c1cccc2ccccc12	3	-50	95*	0	-2	97*
C/C(=C/CCC(C)[C@H]1CC[C@@]2(C)C3=C(CC[C@]12C)[C@@]1(C)CCC(=O)C(C)(C)[C@@H]1CC3)C(=O)O (some centres not stated)	7	-1	.	42*	.	.
O=C(Nc1ccccc1)NC1(C(=O)NCc2ccc3c(c2)OCO3)CCCCC1	-5	5	9	-5	-8	100*
CC(C)CC1C(C#N)=C(N)Oc2c1c(=O)oc1ccccc21 (configuration not stated)	-2	-16	5	-1	6	-1
O=c1c2ccccc2c(-c2ccccc2)nn1Cc1c(Cl)cccc1Cl	-3	3	-13	4	5	96*
CC=CC1=CC(=O)CC(c2ccc(F)cc2)C1 (configuration not stated)	.	.	-1	.	11	0
CCn1c(SCc2ccccc2Cl)nc2ccccc21	1	-3	0	13	.	91*
CCc1ccc(/C=N/NC(=O)c2cc(-c3ccncc3)nc3ccccc23)s1	-2	14	.	4	.	.
SMILES	CCHF vOTU inh	BJeLR viability	Sa RN4220 lethal	RecA intein inh	Mtb hypoxia inh	ugtP null kill
Oc1ccc(Cl)cc1Cc1ccccc1	-1	.	-6	.	5	-7
COc1ccc(CN2C(=O)C(Cc3ccccc3)Nc3ncnc(N4CCc5ccccc5C4)c32)cc1 (configuration not stated)	.	-5	.	35*	.	.
CC1CN(C(C)CO)C(=O)c2cc(NC(=O)Nc3ccc(F)cc3)ccc2OC1CN(C)Cc1ccc(Oc2ccccc2)cc1 (configuration not stated)	.	.	-11	.	2	-7
Cc1ccc(S(=O)(=O)N2CCN(C(=O)c3cc(S(=O)(=O)N4CCOCC4)c(Cl)cc3Cl)CC2)cc1	15	.	5	.	28*	3
O=C(N/N=C/c1cc2c3c(c1O)CCCN3CCC2)c1ccccc1O	15	53*	.	5	.	.
Clc1ccc(SCNc2ccccc2Cl)cc1	-17	2	3	-2	6	88*
Cc1ccc2nsnc2c1NS(=O)(=O)c1c(C)ccc2nsnc12	1	0	12	36*	2	-5
CC1CCC(C(C)C)C(OC(=O)C[n+]2cc(-c3ccc(Cl)cc3)n3c2CCCCC3)C1 (configuration not stated)	13	11	100*	.	.	101*
COc1ccc(Nc2nc(NCc3ccco3)nc(NN=Cc3ccccc3F)n2)cc1	.	.	34	.	2	39
Nc1nc(CCl)nc(Nc2cccc3ccccc23)n1	-11	125*	5	16	.	8
CCOC(=O)c1cnc2ccc(C)cc2c1N(C)Cc1ccccc1	-2	6	1	13	1	26
CC(=O)N1c2ccccc2Sc2ccc3ccccc3c21	-2	.	.	.	.	.
CC1CCC2C(=O)NC(Cc3ccccc3)C(=O)N2C1c1ccccc1 (configuration not stated)	.	.	6	.	20	6
CCC(=O)Nc1cccc(C2=NOC3(C2)CC(C(N)=O)N(C(=O)c2cc([N+](=O)[O-])cc([N+](=O)[O-])c2C)C3)c1 (configuration not stated)	.	.	5	.	4	10
CCN(CC)S(=O)(=O)c1ccc(N=Nc2c(C)[nH]n(C(N)=S)c2=O)cc1	31*	-1	3	2	8	-5
CCCCCCCC(=O)OCC(=O)[C@@]1(O)CCC2C3CCC4=CC(=O)CC[C@]4(C)C3C(O)C[C@@]21C (some centres not stated)	.	.	4	.	-1	-2
CC(=O)N1CCN(c2ccc(NC(=S)NC(=O)c3ccc(C)c([N+](=O)[O-])c3)cc2)CC1	2	6	4	1	15	90*
Cc1[nH]n(-c2ncc(-c3ccccc3)s2)c(=O)c1C(c1ccc(Br)cc1)C(C#N)C#N (configuration not stated)	6	-2	15	7	-7	1
CC1OC(OC2C(Oc3cc(O)c4c(c3)OC(c3ccc(O)cc3)CC4=O)OC(CO)C(O)C2O)C(O)C(O)C1O (configuration not stated)	.	.	2	.	85*!	-6
O=C(C=Cc1ccc(Cl)cc1)c1ccc([N+](=O)[O-])o1	.	.	79	.	.	99*
O=C(CCN1C(=O)C(=Cc2ccc3c(c2)OCO3)SC1=S)NNC(=O)c1cccnc1	.	.	5	.	-4	8
